# About 79,000 compounds went through this panel and 15% of them were active in at least one assay; those are over-represented in the sample as a whole. Unmarked numbers belong to inactive results. Activity calls are given as the source filed them. Rule as the data show it: active = growth inhibition above about 70%; inactive = the rest.
# Key:
# [1] = NCI Yeast Anticancer Drug Screen. Data for the rad52 strain (AID 147);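 also: 0% = growth of vehicle-treated control cultures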; settings: S. cerevisiae rad52 mutant growth inhibition, hits give high values
# Summary of the method: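 The repair-mutant yeast strain was incubated with compounds, then growth was read and inhibition derived relative to vehicle.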
# [2] = NCI Yeast Anticancer Drug Screen. Data for the wt1 strain (AID 149);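 also: 0% = growth of vehicle-treated wt1 cultures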; settings: S. cerevisiae wt1 strain (SPY 50644) growth inhibition, hits give high values
# Summary of the method: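 The wt1 strain was treated with compounds, and growth was compared with vehicle-treated cultures to give inhibition.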
# [3] = NCI Yeast Anticancer Drug Screen. Data for the rad50EPP+ strain (AID 151);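 also: 0% = growth of vehicle-treated control cultures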; settings: S. cerevisiae rad50 mutant strain, hits give high values
# Summary of the method: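 Vehicle-normalised growth inhibition; rad50EPP+ yeast strain, altered in DNA damage repair, compound-treated.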
# [4] = NCI Yeast Anticancer Drug Screen. Data for the rad50 strain (AID 155);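 also: 0% = growth of vehicle-only cultures of the same strain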; settings: S. cerevisiae rad50 strain growth inhibition, hits give high values
# Summary of the method: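 Cells are treated with compound, grown, and their growth is then scored against vehicle-only cultures of the same repair-deficient yeast strain.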
# [5] = NCI Yeast Anticancer Drug Screen. Data for the mec2-1 strain (AID 157); settings: S. cerevisiae mec2-1 strain, hits give high values
# Summary of the method: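 Mutant yeast (mec2-1) grown with compound; growth inhibition relative to vehicle control reported.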
# [6] = NCI Yeast Anticancer Drug Screen. Data for the rad14 strain (AID 159);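 also: 0% = growth of vehicle-treated control cultures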; settings: S. cerevisiae rad14 strain growth inhibition, hits give high values
# Summary of the method: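 Readout: yeast growth inhibition, referenced to vehicle-only cultures. Strain bears a defined alteration in DNA damage repair.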
# [7] = NCI Yeast Anticancer Drug Screen. Data for the sgs1 mgt1 strain (AID 161);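 also: 0% = growth of cultures given vehicle only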; settings: S. cerevisiae sgs1 mgt1 strain, hits give high values
# Summary of the method: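 This yeast growth screen uses a strain with defined DNA-repair lesions; compound-treated growth is compared with vehicle-treated growth.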
# [8] = NCI Yeast Anticancer Drug Screen. Data for the CLN2oe strain (AID 163);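 also: 0% = growth of vehicle-only control cultures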; settings: S. cerevisiae CLN2oe strain, hits give high values
# Summary of the method: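 Compounds are applied to yeast harbouring a defined cell-cycle control change; reduced growth compared with vehicle-treated controls gives the value.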
# [9] = NCI Yeast Anticancer Drug Screen. Data for the cln2 rad14 strain (AID 165);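 also: 0% = growth equal to vehicle treated cultures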; settings: S. cerevisiae cln2 rad14 strain, hits give high values
# Summary of the method: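 Readout is yeast growth inhibition versus vehicle-treated controls, using a strain with cln2 and rad14 alterations exposed to compound.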
# [10] = NCI Yeast Anticancer Drug Screen. Data for the bub3 strain (AID 167); settings: S. cerevisiae bub3 mutant strain, hits give high values
# Summary of the method: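 Part of a panel of yeast mutants defective in DNA damage repair or cell cycle regulation. Each strain is grown with compound, and inhibition is calculated relative to solvent-treated cultures.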
# [11] = NCI Yeast Anticancer Drug Screen. Data for the wt2 strain (AID 169);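 also: 0% = growth of vehicle-treated yeast cultures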; settings: S. cerevisiae wt2 strain growth inhibition, hits give high values
# Summary of the method: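 Against vehicle-treated controls, the growth of yeast exposed to each compound was compared, and the inhibition was recorded.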
# [12] = NCI Yeast Anticancer Drug Screen. Data for the mlh1 strain (AID 171);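 also: 0% = growth of vehicle-treated control cultures of the same strain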; settings: S. cerevisiae mlh1 strain growth inhibition, hits give high values
# Summary of the method: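 Measured: yeast growth. Reference: vehicle-treated controls. Organism: strain with a defined alteration affecting DNA damage repair or cell cycle control, treated with compound.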
# [13] = NCI Yeast Anticancer Drug Screen. Data for the mlh1 rad18 strain (AID 175); settings: S. cerevisiae mlh1 rad18 strain growth inhibition, hits give high values
# Summary of the method: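 Genetically defined yeast (DNA repair-deficient) exposed to compounds; growth inhibition determined relative to vehicle.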
# [14] = NCI Yeast Anticancer Drug Screen. Data for the rad18 strain (AID 177); settings: S. cerevisiae rad18 mutant growth inhibition, hits give high values
# Summary of the method: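 Vehicle-treated cultures served as the baseline for scoring compound-induced growth inhibition in DNA-repair-mutant yeast.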
# [15] = NCI Yeast Anticancer Drug Screen. Data for the sgs1 strain (AID 173);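 also: 0% = growth of vehicle-only control cultures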; settings: S. cerevisiae sgs1 mutant, hits give high values
# Summary of the method: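 Each compound was added to cultures of the altered yeast strain. Growth was recorded, and inhibition was derived by comparison with vehicle controls.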
# [16] = at 5.0 µM (retest, dose inferred, filed as 0.5)
# [17] = at 50.0 µM (retest, dose inferred, filed as 5.0)
structure (smiles),measurement,setting,value
O=C(/C=C/c1cccc(Br)c1)c1ccc(Cl)cc1,growth inhibition,[1]; at 1.2 µM,-26%
same,growth inhibition,[1]; at 3.7 µM,-14%
same,growth inhibition,[1]; at 11.0 µM,-6%
same,growth inhibition,[1]; at 33.0 µM,28%
same,growth inhibition,[1]; at 100.0 µM,76% (active)
same,growth inhibition,[2]; at 1.2 µM,-46%
same,growth inhibition,[2]; at 3.7 µM,-44%
same,growth inhibition,[2]; at 11.0 µM,-12%
same,growth inhibition,[2]; at 33.0 µM,9%
same,growth inhibition,[2]; at 100.0 µM,63%
same,growth inhibition,[3]; at 1.2 µM,-62%
same,growth inhibition,[3]; at 3.7 µM,-22%
same,growth inhibition,[3]; at 11.0 µM,-25%
same,growth inhibition,[3]; at 33.0 µM,-13%
same,growth inhibition,[3]; at 100.0 µM,2%
same,growth inhibition,[4]; at 1.2 µM,-9%
same,growth inhibition,[4]; at 3.7 µM,0%
same,growth inhibition,[4]; [16],35%
same,growth inhibition,[4]; at 11.0 µM,27%
same,growth inhibition,[4]; at 33.0 µM,66%
same,growth inhibition,[4]; [17],47%
same,growth inhibition,[4]; at 50.0 µM,81.9% (active)
same,growth inhibition,[4]; at 100.0 µM,82% (active)
same,growth inhibition,[5]; at 1.2 µM,-65%
same,growth inhibition,[5]; at 3.7 µM,-68%
same,growth inhibition,[5]; [16],32%
same,growth inhibition,[5]; at 11.0 µM,-51%
same,growth inhibition,[5]; at 33.0 µM,-18%
same,growth inhibition,[5]; [17],47%
same,growth inhibition,[5]; at 50.0 µM,73% (active)
same,growth inhibition,[5]; at 100.0 µM,53%
same,growth inhibition,[6]; at 1.2 µM,-67%
same,growth inhibition,[6]; at 3.7 µM,-46%
same,growth inhibition,[6]; at 11.0 µM,-49%
same,growth inhibition,[6]; at 33.0 µM,-15%
same,growth inhibition,[6]; at 100.0 µM,46%
same,growth inhibition,[7]; [16],4%
same,growth inhibition,[7]; [17],60%
same,growth inhibition,[8]; at 1.2 µM,-17%
same,growth inhibition,[8]; at 3.7 µM,-19%
same,growth inhibition,[8]; at 11.0 µM,-13%
same,growth inhibition,[8]; at 33.0 µM,-12%
same,growth inhibition,[8]; at 100.0 µM,36%
same,growth inhibition,[9]; [16],46%
same,growth inhibition,[9]; [17],48%
same,growth inhibition,[10]; at 1.2 µM,-16%
same,growth inhibition,[10]; at 3.7 µM,-7%
same,growth inhibition,[10]; [16],52%
same,growth inhibition,[10]; at 11.0 µM,38%
same,growth inhibition,[10]; at 33.0 µM,57%
same,growth inhibition,[10]; [17],84% (active)
same,growth inhibition,[10]; at 100.0 µM,82% (active)
same,growth inhibition,[11]; at 1.2 µM,-31%
same,growth inhibition,[11]; at 3.7 µM,-28%
same,growth inhibition,[11]; at 11.0 µM,-19%
same,growth inhibition,[11]; at 33.0 µM,20%
same,growth inhibition,[11]; at 100.0 µM,72% (active)
same,growth inhibition,[12]; at 1.2 µM,-30%
same,growth inhibition,[12]; at 3.7 µM,-19%
same,growth inhibition,[12]; at 11.0 µM,-7%
same,growth inhibition,[12]; at 33.0 µM,19%
same,growth inhibition,[12]; at 100.0 µM,76% (active)
same,growth inhibition,[13]; [16],26%
same,growth inhibition,[13]; [17],56%
same,growth inhibition,[13]; at 50.0 µM,75.3% (active)
same,growth inhibition,[14]; at 1.2 µM,-37%
same,growth inhibition,[14]; at 3.7 µM,-13%
same,growth inhibition,[14]; at 11.0 µM,30%
same,growth inhibition,[14]; at 33.0 µM,61%
same,growth inhibition,[14]; at 100.0 µM,84% (active)
CCCCCCSc1nc(COC(=O)NC)c(COC(=O)NC)n1C,growth inhibition,[1]; at 1.2 µM,-1%
same,growth inhibition,[1]; at 3.7 µM,0%
same,growth inhibition,[1]; at 11.0 µM,-2%
same,growth inhibition,[1]; at 33.0 µM,25%
same,growth inhibition,[1]; at 100.0 µM,98% (active)
same,growth inhibition,[2]; at 1.2 µM,-1%
same,growth inhibition,[2]; at 3.7 µM,-2%
same,growth inhibition,[2]; at 11.0 µM,-2%
same,growth inhibition,[2]; at 33.0 µM,6%
same,growth inhibition,[2]; at 100.0 µM,98% (active)
same,growth inhibition,[3]; at 1.2 µM,-3%
same,growth inhibition,[3]; at 3.7 µM,-6%
same,growth inhibition,[3]; at 11.0 µM,-6%
same,growth inhibition,[3]; at 33.0 µM,5%
same,growth inhibition,[3]; at 100.0 µM,87% (active)
same,growth inhibition,[4]; at 1.2 µM,0%
same,growth inhibition,[4]; at 3.7 µM,-48%
same,growth inhibition,[4]; [16],0%
same,growth inhibition,[4]; at 11.0 µM,20%
same,growth inhibition,[4]; at 33.0 µM,54%
same,growth inhibition,[4]; [17],91% (active)
same,growth inhibition,[4]; at 50.0 µM,49.6%
same,growth inhibition,[4]; at 100.0 µM,99% (active)
same,growth inhibition,[5]; at 1.2 µM,-1%
same,growth inhibition,[5]; at 3.7 µM,2%
same,growth inhibition,[5]; [16],0%
same,growth inhibition,[5]; at 11.0 µM,0%
same,growth inhibition,[5]; at 33.0 µM,9%
same,growth inhibition,[5]; [17],27%
same,growth inhibition,[5]; at 50.0 µM,98.3% (active)
same,growth inhibition,[5]; at 100.0 µM,99% (active)
same,growth inhibition,[7]; [16],0%
same,growth inhibition,[7]; [17],5%
same,growth inhibition,[7]; at 50.0 µM,19.9%
same,growth inhibition,[8]; at 1.2 µM,-2%
same,growth inhibition,[8]; at 3.7 µM,-5%
same,growth inhibition,[8]; at 11.0 µM,-3%
same,growth inhibition,[8]; at 33.0 µM,20%
same,growth inhibition,[8]; at 100.0 µM,97% (active)
same,growth inhibition,[9]; [16],-2%
same,growth inhibition,[9]; [17],57%
same,growth inhibition,[9]; at 50.0 µM,72.8% (active)
same,growth inhibition,[10]; at 1.2 µM,-4%
same,growth inhibition,[10]; at 3.7 µM,0%
same,growth inhibition,[10]; [16],-2%
same,growth inhibition,[10]; at 11.0 µM,-4%
same,growth inhibition,[10]; at 33.0 µM,16%
same,growth inhibition,[10]; [17],45%
same,growth inhibition,[10]; at 50.0 µM,44.2%
same,growth inhibition,[10]; at 100.0 µM,99% (active)
same,growth inhibition,[11]; at 1.2 µM,-3%
same,growth inhibition,[11]; at 3.7 µM,-14%
same,growth inhibition,[11]; at 11.0 µM,-4%
same,growth inhibition,[11]; at 33.0 µM,33%
same,growth inhibition,[11]; at 100.0 µM,99% (active)
same,growth inhibition,[12]; at 1.2 µM,-1%
same,growth inhibition,[12]; at 3.7 µM,0%
same,growth inhibition,[12]; at 11.0 µM,-2%
same,growth inhibition,[12]; at 33.0 µM,32%
same,growth inhibition,[12]; at 100.0 µM,99% (active)
same,growth inhibition,[15]; at 1.2 µM,-4%
same,growth inhibition,[15]; at 3.7 µM,-3%
same,growth inhibition,[15]; at 11.0 µM,-6%
same,growth inhibition,[15]; at 33.0 µM,59%
same,growth inhibition,[15]; at 100.0 µM,99% (active)
same,growth inhibition,[13]; [16],-2%
same,growth inhibition,[13]; [17],74% (active)
same,growth inhibition,[13]; at 50.0 µM,98.3% (active)
same,growth inhibition,[14]; at 1.2 µM,-1%
same,growth inhibition,[14]; at 3.7 µM,-1%
same,growth inhibition,[14]; at 11.0 µM,-1%
same,growth inhibition,[14]; at 33.0 µM,33%
same,growth inhibition,[14]; at 100.0 µM,98% (active)
